Compounds with a hit are over-represented: about 6.1% of the library has one in this group of screens.
DRD3 antagonist = antagonists of human D3 dopamine receptor. P35462. D3R cells, DiscoveRx beta-arrestin luminescence, antagonist mode; hits give low values. max response, negative = inhibition, %. 360,000 tested, 2.5% active. AID 652054; in the data active means max response below about -50%; inconclusive means no clear call, values can overlap the other calls; further: on the % scale 0 is the no-effect control and ±100 the full control effect
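Cells plated overnight at 1500 cells/well, then exposed to library compounds with dopamine controls for 90 minutes at 37 degrees C. DiscoveRx reagent added for 30–60 minutes at room temperature; luminescence read, quantitative HTS format.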
DRD3 agonist = D3 dopamine receptor (human) agonism. P35462. D3R DiscoveRx beta-arrestin cells, luminescence, 90 min. max activation, %. 410,000 tested, 0.58% active. AID 652048; in the data active means max activation above about 30%; further: 0% is about no effect
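Agonist-mode cell screen: cells plated at 1500/well and incubated overnight at 37 °C, then exposed to library compounds for 90 min at 37 °C. Detection reagent was added for 30–60 min at room temperature, and luminescence was read.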
D1 ag = human D1 receptor agonism; HEK293 T-REx D1 cells, calcium flux, agonist mode; AID 504660; activation, % at 2 µM; P21728; 360,000 tested, 1% active; in the data active means activation above about 30%; further: 0% is about no effect
Target sequence (P21728 whole entry, looked up): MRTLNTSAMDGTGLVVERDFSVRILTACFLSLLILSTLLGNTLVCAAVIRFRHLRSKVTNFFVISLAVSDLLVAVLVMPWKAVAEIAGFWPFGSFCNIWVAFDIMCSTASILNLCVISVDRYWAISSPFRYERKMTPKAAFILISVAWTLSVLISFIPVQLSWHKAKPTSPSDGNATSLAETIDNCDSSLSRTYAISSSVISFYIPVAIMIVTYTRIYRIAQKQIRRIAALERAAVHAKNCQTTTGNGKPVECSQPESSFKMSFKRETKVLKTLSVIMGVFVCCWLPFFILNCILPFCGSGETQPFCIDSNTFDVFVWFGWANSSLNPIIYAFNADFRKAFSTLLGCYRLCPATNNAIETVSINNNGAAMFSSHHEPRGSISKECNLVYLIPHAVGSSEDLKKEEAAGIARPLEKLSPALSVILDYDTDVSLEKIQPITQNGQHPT
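Inducible HEK293 T-REx D1 cells, force-coupled to calcium signalling, were plated at 4000 cells/well with tetracycline and held overnight at 30 C. After no-wash calcium dye loading, compound-evoked calcium rise over 180 s flagged agonists.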
D1 antagonist = blocks dopamine activation of the human D1 receptor. activity change, negative = inhibition, % at 10 µM. HEK293 TREx D1 cells, calcium flux, dopamine EC80; hits give low values. 360,000 tested, 3.2% active. P21728; in the data active means activity change below about -30%; further: on the % scale 0 is the no-effect control and ±100 the full control effect
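Antagonism measured as reduced calcium response to an EC80 dopamine addition following 180 s compound pre-read; cells were inducible HEK293 Trex D1 plated overnight at 30 C, read kinetically at 1 cycle/sec.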
D1 PAM = potentiators of human D1 dopamine receptor | potentiation, % at 10 µM | HEK293 TREx D1 cells, calcium flux, dopamine EC20 potentiation | P21728 | 360,000 tested, 0.036% active; in the data active means potentiation above about 30%; further: 0% is about no effect
* marks the source's active call; other numbers are inactive results; ? = inconclusive; / = no result shown.

SMILES | DRD3 antagonist | DRD3 agonist | D1 ag | D1 antagonist | D1 PAM
COc1ccccc1N1N=C(C(=O)c2ccccc2)C2C(=O)N(c3ccc(Br)cc3)C(=O)C21 (configuration not stated) | -3 | 1 | 46* | -9 | 0
COc1ccc(NC(=O)c2ccc(NC3CC(=O)N(c4ccc(C)cc4C)C3=O)cc2)cc1 (configuration not stated) | -4 | 10 | 6 | -31* | -3
O=c1[nH]ncc(N2CCN(Cc3ccccc3)CC2)c1Cl | -71* | -15 | 2 | -17 | -4
COc1ccc(N2CCN(C3C(=O)c4ccccc4N3C(C)=O)CC2)cc1 (configuration not stated) | / | 2 | 3 | -21 | -5
CSc1ncc(Cl)c(C(=O)Nc2nnc(SC)s2)n1 | -3 | 9 | 1 | 8 | 1
Cc1ccc(NC(=S)N(C)N)cc1Cl | -7 | -7 | 2 | -8 | 19
Cc1ccc(NS(=O)(=O)c2cccc3nsnc23)cc1C | -18 | 6 | 0 | -5 | -6
Cc1ccc2nc(CCc3nc4ccc(C)cc4o3)oc2c1 | 12 | 2 | 6 | 4 | -1
COc1ccc(Cl)cc1NCc1nnc2n1CCCCC2 | / | -7 | 3 | -2 | -2
CC(C)(C)c1ccc(OCC(O)CN2CCCC2)cc1 (configuration not stated) | 1 | -20 | 15 | 16 | -8
CCCCN(CC)CCCNC(=O)C1CCN(c2nc3ccc(CC)cc3s2)CC1 | / | -10 | 79* | -62* | 6
O=C(NNC(=O)c1ccc(-c2ccccc2)cc1)c1ccccc1 | 7 | -1 | 6 | 16 | -1
CC(=O)c1cccc(-n2c(=O)c3c4c(sc3n(CC(=O)c3ccc(Cl)cc3)c2=O)CN(C(C)=O)CC4)c1 | / | -7 | -1 | 15 | 0
N#CC1=C(N)C(C#N)(C#N)[C@H](c2cccnc2)[C@H]2CN(C(=O)OCc3ccccc3)CC=C12 | ? | -6 | 6 | -2 | -3
Cc1ccccc1Nc1nc(N)nc(CN2CCN(Cc3ccc4c(c3)OCO4)CC2)n1 | -5 | -8 | -1 | -1 | -6
Cc1c(/C=N/Nc2ccc(F)cc2)c(O)n(C)c(=O)c1C#N | -5 | -3 | 3 | -14 | -3
Cc1ccc(NC(=O)c2cnc(SCC(=O)N3CCOCC3)n(C)c2=O)cc1 | / | 1 | 3 | / | 5
Cc1ccc(CN2CCC(CNC(=O)Nc3c(C)cccc3C)C2)cc1 (configuration not stated) | / | -19 | -1 | 0 | 0
O=C(NCCNC1CCC(c2ccccc2)CC1)c1ccc(F)cc1 (configuration not stated) | -92* | -35 | 52* | -37* | -10
COc1cc(C)ccc1OCCSc1nc2ccc(NC(=O)c3ccco3)cc2s1 | / | 9 | 0 | -29 | -1
O=C(/C=C/NNC(=O)c1ccccc1)c1ccccc1 | -53* | -12 | 2 | 0 | -5
CCOC(=O)c1oc2ccccc2c1COC(=O)CNC(=O)c1ccccc1OC | 18 | 2 | 5 | -6 | -8
COc1ccc(C(=O)N(C)CCCC2CCCC2)cc1OC1CCN(C(C)=O)CC1 | 3 | 3 | 5 | -8 | -6
O=C(Cc1ccc(F)cc1)NC1CCSC1=O (configuration not stated) | 0 | 24 | 3 | -33* | -2
Cc1oc(-c2cccc(Cl)c2)nc1CN1CCC(C(=O)NCc2ccco2)CC1 | -24 | -7 | 12 | -4 | -8
SMILES | DRD3 antagonist | DRD3 agonist | D1 ag | D1 antagonist | D1 PAM
OC1(Cc2cc(-c3ccccc3)no2)CCN(CCCc2ccccc2)CC1 | -75* | -8 | 18 | 1 | 3
CCN1CCCC1CNC(=O)c1ccc2c(c1)N(Cc1ccccc1F)C(=O)c1ccccc1S2(=O)=O (configuration not stated) | 13 | -13 | 19 | 20 | -4
C[C@@H]1CN(S(=O)(=O)c2ccc3c(c2)OCCO3)CCN1S(=O)(=O)c1c(F)cccc1F | / | / | 2 | -33* | 1
CCOc1ccc(NC(=O)c2ccccc2OC)cc1 | 0 | 1 | 0 | -13 | 41*
Cc1oc(-c2ccc(Cl)cc2)nc1CN1CCC(C(=O)N2CCc3ccccc3C2)CC1 | -70* | -12 | 14 | -17 | /
CCCCNC(=S)NC(=O)c1ccc([N+](=O)[O-])cc1 | -22 | 5 | 3 | -46* | -6
O=c1c2ccccc2cnn1Cc1n[nH]c(=S)n1-c1cc(Cl)cc(Cl)c1 | -57* | -7 | 2 | -10 | -3
CC1Cc2cc(S(=O)(=O)CCC(=O)Nc3ccc(OC(F)(F)F)cc3)ccc2N1C(=O)C1CC1 (configuration not stated) | / | 9 | 1 | -13 | -2
COc1cccc(N2CCN(C(=O)c3ccc4c(Cl)c5c(nc4c3)CCCC5)CC2)c1 | / | 14 | 5 | -1 | 0
COc1ccc(C)cc1-n1c(-c2ccncc2)n[nH]c1=S | -11 | 0 | 1 | -32* | -4
CCOc1ccc(NC(=S)N(CCCN2CCCC2)Cc2cccn2Cc2ccc(Cl)cc2)cc1 | -10 | -10 | 4 | -48* | -14
COc1cccc(OCCNC(=O)Nc2cc(F)c(F)cc2Cl)c1 | -10 | 6 | 9 | -40* | 20
COc1cnc(-c2ccccn2)nc1Sc1ccc(Cl)cc1 | -99* | -2 | 1 | 8 | 7
CN(Cc1ccc(C(C)(C)C)cc1)Cc1cccc2ccccc12 | / | -11 | / | / | /
CCc1cccc(NC(=O)C(NS(=O)(=O)c2ccc3nc(C)sc3c2)C(C)C)c1 (configuration not stated) | / | 9 | 0 | 1 | -1
CC(C)(C)CC(C)(C)NCC(O)COc1c(F)cc(Br)cc1F (configuration not stated) | ? | -10 | 39* | 7 | -8
COc1ccc(C(=O)Nc2nnc(SCc3cc(=O)c4cccc(F)c4[nH]3)s2)cc1 | / | -1 | 0 | -4 | 2
CCN1C(=O)[C@@H]2[C@@H](c3ccc(-c4ccc(F)cc4)c(OC)c3)N3CCCC[C@@]3(C(=O)OC)[C@@H]2C1=O | 38 | 33* | 5 | 5 | -1
CCOc1ccc(-c2nnc(SCC(=O)Nc3cc(F)ccc3F)o2)cc1 | / | -1 | 1 | 1 | 1
O=C(c1ccco1)N1CCN(CCOCCOc2cccc3ccccc23)CC1 | -6 | 89* | 1 | -53* | 2
CCOC(=O)Cc1csc(NC(=S)NC(=O)c2ccccc2Br)n1 | -19 | -2 | 61* | -27 | -4
COCCC(=O)N1CCC(Oc2ccc(C(=O)N(C)CCCC3CCCC3)cc2)CC1 | ? | 3 | 21 | -33* | -6
Cc1cc(-c2ccc(S(=O)(=O)NCc3ccccc3Cl)s2)on1 | / | -14 | 7 | 5 | 5
COc1ccc(NC(=O)CCc2c(C)nc3c(c2C)c(=O)n(C)c(=O)n3C)c(OC)c1 | / | 1 | 1 | -7 | -4
COc1ccc(C(=O)Nc2cccc(-c3cn4ccsc4n3)c2)cc1OC | / | 1 | -1 | -9 | -4
Cc1cc(Nc2ccc(C)c(Cl)c2)n2nc(Cc3ccccc3)nc2n1 | / | -2 | 14 | -6 | -4
